Most compounds without a hit are left out; they make up all but 2.3% or so of the library.
TRPV1 potentiator = human TRPV1 potentiation; actives 0.02% (n = 320,000); TRPV1-expressing cells, Fluo-8 calcium influx, capsaicin EC20 potentiation; potentiation, % at 8.33 µM; AID 540277; in the data active = potentiation above about 80%; inconclusive = between about 30% and that limit; also: 0% is about no effect
Target sequence (Q8NER1 whole entry, looked up): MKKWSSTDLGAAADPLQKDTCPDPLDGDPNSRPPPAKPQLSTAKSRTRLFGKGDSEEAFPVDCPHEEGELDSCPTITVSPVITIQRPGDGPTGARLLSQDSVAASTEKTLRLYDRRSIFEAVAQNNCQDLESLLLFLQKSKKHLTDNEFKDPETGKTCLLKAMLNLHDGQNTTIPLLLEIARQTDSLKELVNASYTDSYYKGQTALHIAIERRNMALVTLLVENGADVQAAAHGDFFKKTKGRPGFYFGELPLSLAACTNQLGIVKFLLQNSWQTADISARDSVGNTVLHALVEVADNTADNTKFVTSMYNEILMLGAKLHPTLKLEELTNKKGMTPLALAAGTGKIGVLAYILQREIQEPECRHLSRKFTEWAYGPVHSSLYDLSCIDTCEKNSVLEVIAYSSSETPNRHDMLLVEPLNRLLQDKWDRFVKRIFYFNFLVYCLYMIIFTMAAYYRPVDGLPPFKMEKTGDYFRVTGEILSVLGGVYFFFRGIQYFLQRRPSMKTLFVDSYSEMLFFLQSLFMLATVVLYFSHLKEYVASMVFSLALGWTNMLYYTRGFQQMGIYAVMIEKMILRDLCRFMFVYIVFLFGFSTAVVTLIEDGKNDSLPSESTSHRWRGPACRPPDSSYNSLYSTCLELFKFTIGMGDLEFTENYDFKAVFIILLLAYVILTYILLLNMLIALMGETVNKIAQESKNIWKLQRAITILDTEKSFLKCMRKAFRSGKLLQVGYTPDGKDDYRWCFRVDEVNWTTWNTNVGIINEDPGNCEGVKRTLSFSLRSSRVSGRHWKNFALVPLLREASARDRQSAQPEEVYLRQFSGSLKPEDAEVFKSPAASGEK
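TRPV1-expressing cells were cultured overnight at 35.5C and loaded with Fluo-8 calcium dye for 40 to 90 min at room temperature. After a 10 s baseline, compound was added and calcium influx was read kinetically for 3 min (ex 480/em 520 nm).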
TRPV1 agonist = activates the human vanilloid receptor TRPV1; AID 540275; activation, % at 8.33 µM; actives 0.19% (n = 320,000); TRPV1-expressing cells, Fluo-8 calcium influx, agonist mode; Q8NER1; in the data active = activation above about 80%; inconclusive = between about 30% and that limit; also: 0% is about no effect
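Cells expressing TRPV1 were dye-loaded with Fluo-8 and read kinetically: 10 s baseline, 3 min after compound (agonist portion), then 2 min after EC20 capsaicin (allosteric enhancer portion). Calcium-bound dye fluorescence at 480/520 nm.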
ELG1 repair inh = ELG1-dependent DNA repair inhibition; HEK293T ELG1-luciferase reporter, luminescence, 16 h; DNA damage induced by 5-fluorouridine; Potency, µM (doses to about 46.1 µM), without a hit: at the top dose activity change, negative = inhibition, hits mostly inhibitors; actives 2.3% (n = 330,000); AID 504467; also: potency is read from the fitted curve at half-maximal effect; % is scaled to controls: 0 for no effect and ±100 for the full control effect; nearly all actives have a fitted effect of over 55% in size
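Reporter activity after DNA damage by 5-fluorouridine is monitored. Compound-treated cells incubate 16 hr at 37 °C, then ONE-Glo is added for 30 min before luminescence reading.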
FUS suppressor = FUS proteinopathy suppression in yeast. Potency, µM (top dose mostly 76.6 µM), actives largely listed as activators. actives 0.24% (n = 390,000). S. cerevisiae FUS-expressing, growth rescue, OD600, 24 h;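 also: potency is read from the fitted curve at half-maximal effect; plate controls were DMSO vehicle for no effect and reference control for full effect; nearly all actives have a fitted effect of over 55% in size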
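FUS-expressing yeast, raffinose-pregrown, induced in 2% galactose minimal medium at OD 0.005; compounds in a dilution series, 24hr at 30C. Growth restoration read as absorbance at 600 nm. CP55940 positive control, DMSO negative.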
Giardia killer = Giardia lamblia killing; activity change, % at 7.66 µM, hits read low; Giardia lamblia trophozoite viability; actives 0.15% (n = 340,000); in the data active = activity change below about -80%; inconclusive = between about -30% and that limit;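 also: parasites exposed to compound for two days anaerobically before the ATP read; % is scaled to controls: 0 for no effect and ±100 for the full control effect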
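ATP-content bioluminescence gauges trophozoite survival. Cells (100/well) receive compound and incubate anaerobically for 48 hrs at 37 deg C; detection reagent follows for 15-30 min at room temperature.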
Active calls of the source: *; i = inactive; ? = inconclusive; . = not tested or not shown. Unless noted, calls follow the shape of the dose curve; as a rule, active = well fitted curve in the direction sought with a large enough effect; inconclusive = small, poorly fitted or top-dose-only effect, or another doubt; inactive = no such curve, though single readings can be large; an effect the other way counts as inactive or inconclusive.

SMILES	TRPV1 potentiator	TRPV1 agonist	ELG1 repair inh	FUS suppressor	Giardia killer
O=C(c1cncc(Br)c1)N1CCN(S(=O)(=O)c2ccc3ccccc3c2)CC1	.	.	?	i	14
O=[N+]([O-])c1ccc(-c2ccccc2)c([As](=O)(O)O)c1	11	-1	12%	i	-82*
CCc1cc(=O)oc2c(C)c(OCC(=O)N3CCC[C@@H]3C(=O)O)ccc12	-3	0	?	i	-26
CN1CCN(Cc2nc3ccccc3c(=O)[nH]2)CC1	-5	3	-1%	i	-7
O=C(Cc1c(O)c2ccccc2oc1=O)c1ccc(F)cc1	8	0	?	.	-21
NC(=O)c1cn(C2OC(CO)C(O)C2O)c2ncnc(N)c12 (configuration not stated)	2	-1	0.1µM*	i	-14
CC1Oc2cc3c(-c4c(O)cc(O)c5c(O)c6c(cc45)OC(C)C(C)C6=O)c(O)cc(O)c3c(O)c2C(=O)C1C (configuration not stated)	-4	-3	6.5µM*	?	-82*
COc1cc([C@@H]2c3cc4c(c(O)c3C[C@H]3COC(=O)[C@@H]32)OCO4)cc(OC)c1OC	.	.	.	.	10
Fc1ccc(-c2nc3c(-c4ccc(F)cc4)cnn3cc2CCN2CCOCC2)cc1	3	0	?	i	-6
CC(C)(C)n1ncc2c(=O)n(Cc3cccc(Cn4cnc5c(cnn5C(C)(C)C)c4=O)c3F)cnc21	.	.	8.2µM*	?	0
Cc1cc([N+](=O)[O-])c2ccccc2[n+]1[O-]	23	1	?	i	-88*
Nc1c(C(=O)NC2CCCC2)c2nc3ccccc3nc2n1CC1CCCO1 (configuration not stated)	-12	?	15µM*	?	4
CC1(C)C[C@H]2C=C(C=O)[C@]3(C=O)C[C@]3(C)[C@H]2C1	9	0	5.8µM*	i	-2
COc1ccc(COC(=O)CCNC(=O)c2ccc(Cl)cc2)cc1	-23	25	?	i	-18
C[C@H]1CCC[C@H](O)CCCCCc2cc(O)cc(O)c2C(=O)O1	3	-5	7.3µM*	i	-6
C[n+]1c2ccccc2nc2ccc(NCCO)cc21	16	-1	8.2µM*	i	7
O=C(Nc1ccccc1F)Oc1cccc(OC(=O)Nc2ccccc2F)c1	-29	?	?	i	20
O=C(c1ccccc1F)N1CCN(Cc2nc3sc4c(c3c(=O)[nH]2)CCCC4)CC1	-2	2	16µM*	i	-12
CC1CN(c2ccc([N+](=O)[O-])c3cccnc23)CC(C)N1 (configuration not stated)	-8	-2	-17%	i	-86*
CC(c1nc2ccccc2c(=O)[nH]1)N(C)CCOc1ccc(Cl)cc1 (configuration not stated)	16	6	?	i	1
N#Cc1cn(C2OC(CO)C(O)C2O)c2ncnc(N)c12 (configuration not stated)	.	.	.	.	0
CCCc1cc(=O)oc2c3c(cc(OCC(=O)N4CCC[C@H]4C(=O)O)c12)OC(C)(C)CC3	-2	3	?	i	7
COC(=O)[C@]1(C)N[C@H](CN(C)S(=O)(=O)c2ccc(-c3ccccc3)cc2)[C@@H]2C(=O)N(Cc3ccccc3)C(=O)[C@@H]21	.	.	?	i	?
Nc1c(C(=O)NCC2CCCO2)c2nc3ccccc3nc2n1Cc1ccco1 (configuration not stated)	-10	0	23µM*	i	-15
CCC(=Nc1ccc(OC)cc1OC)c1c(O)n(C2CCCCC2)c(=O)[nH]c1=O	-22	-6	18µM*	?	1
SMILES	TRPV1 potentiator	TRPV1 agonist	ELG1 repair inh	FUS suppressor	Giardia killer
CC1CCC[C@H](O)CCCCCc2cc(O)cc(O)c2C(=O)O1 (some centres not stated)	-3	-3	?	i	-5
C[C@H]1COC(=O)[C@H](Cc2ccc(F)cc2)CC/C=C/C[C@@H](CC(=O)N(CCO)Cc2ccccc2)C(=O)N1	.	.	?	i	12
COCCCNC(=O)c1c(N)n(Cc2ccco2)c2nc3ccccc3nc12	-21	?	?	i	-3
O=c1[nH]c(=O)n(CCC2=CCCCC2)c(O)c1C=NCCCn1ccnc1	5	-1	-27%	13µM*	-2
O=P(O)(O)c1ccccc1OCCOCCOCCOCCOc1ccccc1P(=O)(O)O	8	-2	?	i	-6
OCCNc1c2c(nc3ccccc13)CCCC2	7	-3	-19%	i	-3
CNc1ccc2nc3ccccc3[n+](C)c2c1	-5	3	1.6µM*	i	-22
CN(C)S(=O)(=O)c1ccc(C(=O)NNc2nc(-c3ccccc3)c3cc(Br)ccc3n2)cc1	15	8	23µM*	?	-1
O=C(CCCCCCCCCCC(=O)NCc1cccnc1)NCc1cccnc1	25	4	3.7µM*	i	-6
COc1ccc(/C=C2\SC(=O)N(CCn3cnnn3)C2=O)cc1	-24	12	?	i	21
CCCNC(=O)c1c(N)n(Cc2ccco2)c2nc3ccccc3nc12	16	4	23µM*	i	21
CC(C)(C)NC(=O)N1c2ccccc2Sc2ccccc21	6	3	?	i	21
Cn1nc(OC(=O)Nc2ccc(Cl)cc2)cc1C(F)(F)F	-11	-1	?	.	.
COc1ccc(NP(=O)(Oc2ccccc2OC)Oc2ccccc2OC)cc1	-2	9	21µM*	i	-2
CC(C)CNC(=O)c1c(N)n(Cc2ccco2)c2nc3ccccc3nc12	-2	13	26µM*	?	11
Cc1ccccc1[N+](=O)[O-]	-8	4	22%	i	5
COc1cc(O)cc2c1C(=O)O[C@@H](C)CCCC(=O)CCCCC2	2	4	0%	i	2
COc1ccccc1OP(=O)(Nc1ccc(Br)cc1)Oc1ccccc1OC	6	1	?	i	-7
CC(C)(C)c1ccc(CSc2cnn(C(C)(C)C)c(=O)c2Cl)cc1	-5	7	?	i	9

Screening data (PubChem)
